Targets include LARS1 (UniProt Q9P2J5); LDHB (UniProt P07195); LSM4 (UniProt Q9Y4Z0); MAD1L1 (UniProt Q9Y6D9); MAP1B (UniProt P46821); MAPK14 (UniProt Q16539); MARS1 (UniProt P56192); MBOAT7 (UniProt Q96N66); MCM2 (UniProt P49736); MCM6 (UniProt Q14566); MCM7 (UniProt P33993); MED4 (UniProt Q9NPJ6); MYDGF (UniProt Q969H8); MYH9 (UniProt P35579); MYO9B (UniProt Q13459); NAP1L4 (UniProt Q99733); NCAPD2 (UniProt Q15021); NCBP1 (UniProt Q09161); NDUFA5 (UniProt Q16718); NDUFA6 (UniProt P56556); NDUFAF4 (UniProt Q9P032); NDUFS2 (UniProt O75306); NIP7 (UniProt Q9Y221); NMI (UniProt Q13287); NOC4L (UniProt Q9BVI4); NOL7 (UniProt Q9UMY1); NPM1 (UniProt P06748); NUDT5 (UniProt Q9UKK9); NUP160 (UniProt Q12769); RAE1 (UniProt P78406); NUP50 (UniProt Q9UKX7); NUP62 (UniProt P37198); NUP85 (UniProt Q9BW27); NUP88 (UniProt Q99567); OSBPL11 (UniProt Q9BXB4); PAFAH1B2 (UniProt P68402); PAM16 (UniProt Q9Y3D7); PAXBP1 (UniProt Q9Y5B6); PDE4DIP (UniProt Q5VU43); PELP1 (UniProt Q8IZL8); PFKP (UniProt Q01813); PHC2 (UniProt Q8IXK0); PNN (UniProt Q9H307); PNO1 (UniProt Q9NRX1); RPL23A (UniProt P62750); PRPF31 (UniProt Q8WWY3); PSME2 (UniProt Q9UL46); PUF60 (UniProt Q9UHX1); RAD50 (UniProt Q92878); RAN (UniProt P62826); RNF20 (UniProt Q5VTR2); RPF1 (UniProt Q9H9Y2); RPLP2 (UniProt P05387); RREB1 (UniProt Q92766); SIN3A (UniProt Q96ST3); RSL24D1 (UniProt Q9UHA3); RTCB (UniProt Q9Y3I0); RUVBL2 (UniProt Q9Y230); RWDD1 (UniProt Q9H446); SDHA (UniProt P31040); SEH1L (UniProt Q96EE3); SEPTIN11 (UniProt Q9NVA2); SEPTIN2 (UniProt Q15019); SERBP1 (UniProt Q8NC51).

Holding throughout (test): cross-linking mass spectrometry
Common to all, as to settings: DSBSO, in cells or nuclear extract, not told apart

Sequence of RPF1 (Q9H9Y2 whole entry): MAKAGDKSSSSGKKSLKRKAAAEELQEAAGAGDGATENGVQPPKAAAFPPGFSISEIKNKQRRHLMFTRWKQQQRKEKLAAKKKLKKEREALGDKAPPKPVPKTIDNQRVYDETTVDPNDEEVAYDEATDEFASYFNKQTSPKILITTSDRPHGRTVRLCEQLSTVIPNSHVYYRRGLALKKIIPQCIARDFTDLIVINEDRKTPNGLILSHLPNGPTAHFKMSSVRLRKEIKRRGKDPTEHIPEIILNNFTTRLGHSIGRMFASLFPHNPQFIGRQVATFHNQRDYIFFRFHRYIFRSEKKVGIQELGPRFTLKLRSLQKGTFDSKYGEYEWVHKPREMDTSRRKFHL
Sequence of RAD50 (Q92878 whole entry): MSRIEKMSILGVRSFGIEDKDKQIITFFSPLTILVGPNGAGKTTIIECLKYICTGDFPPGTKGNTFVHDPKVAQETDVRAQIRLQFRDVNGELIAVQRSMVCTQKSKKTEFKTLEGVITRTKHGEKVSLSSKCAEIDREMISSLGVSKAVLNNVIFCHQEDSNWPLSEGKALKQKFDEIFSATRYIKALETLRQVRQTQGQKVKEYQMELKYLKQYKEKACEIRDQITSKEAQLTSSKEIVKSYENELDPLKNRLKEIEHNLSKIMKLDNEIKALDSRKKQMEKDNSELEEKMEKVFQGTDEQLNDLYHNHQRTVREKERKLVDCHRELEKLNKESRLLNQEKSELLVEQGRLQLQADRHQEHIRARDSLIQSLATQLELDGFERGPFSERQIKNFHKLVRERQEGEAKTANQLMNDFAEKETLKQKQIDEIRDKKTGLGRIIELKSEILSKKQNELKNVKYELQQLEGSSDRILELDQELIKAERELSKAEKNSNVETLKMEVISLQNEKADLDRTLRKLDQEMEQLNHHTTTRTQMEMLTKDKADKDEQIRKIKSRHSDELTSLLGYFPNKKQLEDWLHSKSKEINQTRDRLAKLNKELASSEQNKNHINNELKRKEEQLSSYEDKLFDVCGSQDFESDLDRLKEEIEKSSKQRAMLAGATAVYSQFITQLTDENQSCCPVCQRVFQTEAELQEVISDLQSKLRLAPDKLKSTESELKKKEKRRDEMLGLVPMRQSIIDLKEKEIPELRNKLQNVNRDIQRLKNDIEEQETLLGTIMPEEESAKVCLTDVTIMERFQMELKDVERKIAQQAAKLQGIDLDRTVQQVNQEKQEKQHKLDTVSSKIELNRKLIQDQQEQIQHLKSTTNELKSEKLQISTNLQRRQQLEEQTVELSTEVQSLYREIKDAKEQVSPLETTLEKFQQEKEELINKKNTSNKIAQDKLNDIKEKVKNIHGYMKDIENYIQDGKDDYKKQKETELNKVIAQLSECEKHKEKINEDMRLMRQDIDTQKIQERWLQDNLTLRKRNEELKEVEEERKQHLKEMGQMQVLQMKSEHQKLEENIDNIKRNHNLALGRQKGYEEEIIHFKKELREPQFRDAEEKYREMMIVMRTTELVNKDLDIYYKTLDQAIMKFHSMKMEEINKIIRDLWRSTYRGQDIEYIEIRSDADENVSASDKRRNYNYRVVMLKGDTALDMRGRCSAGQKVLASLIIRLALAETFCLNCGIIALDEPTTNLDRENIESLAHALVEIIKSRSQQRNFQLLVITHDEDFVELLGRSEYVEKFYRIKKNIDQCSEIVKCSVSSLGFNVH
Sequence of NUP98, P52948 (P52948 whole entry): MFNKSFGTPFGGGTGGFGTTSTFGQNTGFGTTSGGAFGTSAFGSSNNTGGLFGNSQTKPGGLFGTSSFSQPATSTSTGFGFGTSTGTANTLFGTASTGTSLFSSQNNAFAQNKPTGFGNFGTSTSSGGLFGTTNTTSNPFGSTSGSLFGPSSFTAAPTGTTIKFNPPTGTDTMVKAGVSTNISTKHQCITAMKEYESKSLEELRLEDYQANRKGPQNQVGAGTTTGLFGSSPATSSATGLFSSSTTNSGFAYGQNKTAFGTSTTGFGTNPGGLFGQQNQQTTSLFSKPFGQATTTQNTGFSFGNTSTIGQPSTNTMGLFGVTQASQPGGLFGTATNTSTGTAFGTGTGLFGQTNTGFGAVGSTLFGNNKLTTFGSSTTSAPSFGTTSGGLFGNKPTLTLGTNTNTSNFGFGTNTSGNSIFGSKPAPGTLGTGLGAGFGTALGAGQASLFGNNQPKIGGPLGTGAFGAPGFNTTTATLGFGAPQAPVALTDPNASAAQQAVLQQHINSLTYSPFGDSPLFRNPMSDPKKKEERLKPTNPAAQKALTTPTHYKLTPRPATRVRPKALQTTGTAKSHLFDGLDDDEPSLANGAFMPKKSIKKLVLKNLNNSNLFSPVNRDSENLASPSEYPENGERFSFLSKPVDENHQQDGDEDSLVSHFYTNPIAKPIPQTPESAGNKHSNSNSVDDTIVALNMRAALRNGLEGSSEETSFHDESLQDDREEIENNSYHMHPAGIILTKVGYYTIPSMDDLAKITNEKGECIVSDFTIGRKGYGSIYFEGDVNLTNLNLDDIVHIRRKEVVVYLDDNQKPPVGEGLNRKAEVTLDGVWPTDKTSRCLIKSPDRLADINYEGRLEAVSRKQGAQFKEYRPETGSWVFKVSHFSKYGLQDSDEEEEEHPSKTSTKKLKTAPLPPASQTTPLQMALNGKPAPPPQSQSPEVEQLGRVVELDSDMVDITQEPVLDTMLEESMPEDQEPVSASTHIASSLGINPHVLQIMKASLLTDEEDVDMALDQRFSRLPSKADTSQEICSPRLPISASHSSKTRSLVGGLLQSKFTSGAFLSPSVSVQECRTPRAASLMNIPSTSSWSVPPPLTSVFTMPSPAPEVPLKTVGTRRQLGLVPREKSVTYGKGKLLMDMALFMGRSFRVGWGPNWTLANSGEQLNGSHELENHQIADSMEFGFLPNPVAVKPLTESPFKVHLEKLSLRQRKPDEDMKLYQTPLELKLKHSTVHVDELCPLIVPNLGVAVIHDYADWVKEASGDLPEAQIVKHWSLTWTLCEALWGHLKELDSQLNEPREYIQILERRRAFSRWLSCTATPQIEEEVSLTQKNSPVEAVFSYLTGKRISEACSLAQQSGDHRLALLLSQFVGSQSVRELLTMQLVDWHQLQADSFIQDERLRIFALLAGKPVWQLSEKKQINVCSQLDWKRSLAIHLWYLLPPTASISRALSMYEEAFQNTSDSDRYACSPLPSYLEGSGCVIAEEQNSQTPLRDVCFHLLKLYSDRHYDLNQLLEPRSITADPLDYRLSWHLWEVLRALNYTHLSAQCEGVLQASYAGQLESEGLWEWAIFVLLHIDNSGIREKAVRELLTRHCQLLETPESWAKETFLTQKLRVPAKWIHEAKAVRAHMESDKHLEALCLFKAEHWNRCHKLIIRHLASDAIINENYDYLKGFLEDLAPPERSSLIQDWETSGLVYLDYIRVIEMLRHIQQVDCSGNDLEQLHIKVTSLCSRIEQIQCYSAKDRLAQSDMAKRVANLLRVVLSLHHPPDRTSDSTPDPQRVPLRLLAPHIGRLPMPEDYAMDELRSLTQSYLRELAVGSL
Sequence of LSM4 (Q9Y4Z0 whole entry): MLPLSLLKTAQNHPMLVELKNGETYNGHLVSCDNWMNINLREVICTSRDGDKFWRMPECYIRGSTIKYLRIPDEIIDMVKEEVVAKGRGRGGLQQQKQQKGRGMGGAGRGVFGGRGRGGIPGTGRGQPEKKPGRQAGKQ
Sequence of NDUFS7, O75251 (O75251 whole entry): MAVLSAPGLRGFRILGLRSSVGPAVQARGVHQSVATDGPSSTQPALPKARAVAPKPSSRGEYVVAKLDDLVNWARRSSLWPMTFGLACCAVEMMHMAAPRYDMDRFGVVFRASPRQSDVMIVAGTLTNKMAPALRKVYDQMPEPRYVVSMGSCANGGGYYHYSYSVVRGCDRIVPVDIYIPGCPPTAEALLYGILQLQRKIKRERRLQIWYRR
Sequence of HDAC1, Q13547 (Q13547 whole entry): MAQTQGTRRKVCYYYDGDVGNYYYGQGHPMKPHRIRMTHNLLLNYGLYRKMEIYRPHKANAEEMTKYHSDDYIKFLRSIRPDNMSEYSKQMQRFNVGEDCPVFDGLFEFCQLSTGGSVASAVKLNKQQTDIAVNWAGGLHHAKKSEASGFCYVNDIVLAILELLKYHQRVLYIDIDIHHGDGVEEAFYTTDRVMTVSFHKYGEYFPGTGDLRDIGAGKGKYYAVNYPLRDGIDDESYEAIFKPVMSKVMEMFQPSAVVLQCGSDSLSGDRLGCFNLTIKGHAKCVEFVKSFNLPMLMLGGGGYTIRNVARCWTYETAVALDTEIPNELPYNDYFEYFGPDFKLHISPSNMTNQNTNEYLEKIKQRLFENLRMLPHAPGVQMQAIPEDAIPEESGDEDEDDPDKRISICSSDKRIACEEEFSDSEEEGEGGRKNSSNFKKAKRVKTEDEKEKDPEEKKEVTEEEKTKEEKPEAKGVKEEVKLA
Sequence of IMMT, Q16891 (Q16891 whole entry): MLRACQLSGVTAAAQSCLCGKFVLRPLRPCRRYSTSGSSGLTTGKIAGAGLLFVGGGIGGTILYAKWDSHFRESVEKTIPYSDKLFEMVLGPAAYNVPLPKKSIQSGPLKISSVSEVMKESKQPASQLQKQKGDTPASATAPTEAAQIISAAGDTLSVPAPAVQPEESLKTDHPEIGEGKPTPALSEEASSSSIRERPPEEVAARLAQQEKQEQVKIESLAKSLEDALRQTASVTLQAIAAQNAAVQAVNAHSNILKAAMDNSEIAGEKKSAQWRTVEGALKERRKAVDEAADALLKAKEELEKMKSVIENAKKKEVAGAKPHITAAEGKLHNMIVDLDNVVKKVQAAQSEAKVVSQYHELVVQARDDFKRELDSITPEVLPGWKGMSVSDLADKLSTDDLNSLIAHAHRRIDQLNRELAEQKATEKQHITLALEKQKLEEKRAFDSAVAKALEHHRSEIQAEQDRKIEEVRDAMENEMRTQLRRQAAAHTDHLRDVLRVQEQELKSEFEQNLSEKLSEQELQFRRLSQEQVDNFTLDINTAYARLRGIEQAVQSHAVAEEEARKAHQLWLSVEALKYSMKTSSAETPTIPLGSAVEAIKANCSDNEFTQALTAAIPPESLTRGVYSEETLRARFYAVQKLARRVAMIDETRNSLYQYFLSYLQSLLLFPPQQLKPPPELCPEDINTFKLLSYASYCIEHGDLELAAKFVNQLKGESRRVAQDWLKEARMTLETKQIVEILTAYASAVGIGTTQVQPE

As to IARS1, P41252, the cross-linked residues entry with LARS1 is given as “K796 - K9”.

For the substance LDHA, P00338, the cross-linked residues entry with LDHB is reported as “K14 - K156”.

In the case of PATL1, Q86TB9, the cross-linked residues entry in the assay with LSM4 is on record as “K398 - K80”.

On to LSM7, Q9UK45, for which the cross-linked residues entry with LSM4 is listed as “K8 - K80”.

For the substance MAD2L1, Q13257, in the assay with MAD1L1, the cross-linked residues result is “K122 - K666”.

Take H1-5, P16401: in the assay with MAP1B, the cross-linked residues entry is reported as “K161 - K2291”.

For MAPKAPK2, P49137, the cross-linked residues entry with MAPK14 is listed as “K307 - K233”.

For the substance EEF1E1, O43324, the cross-linked residues result with MARS1 is “K21 - K663”.

COX6B1, P14854: the cross-linked residues result in the assay with MBOAT7 is on record as “K47 - K468”.

For MCM4, P33991, the cross-linked residues entry with MCM2 is “K819 - K807”.

On to MCM7, P33993, for which the cross-linked residues result in the assay with MCM6 is given as “K75 - K197”.

As to MCM2, P49736, the cross-linked residues result in the assay with MCM6 is reported as “K591 - K517”.

As to MCM3, P25205, the cross-linked residues result with MCM7 is listed as “K435 - K236”.

Take MED1, Q15648: the cross-linked residues entry with MED4 is reported as “K70 - K81”.

Regarding PRKCSH, P14314, the cross-linked residues result with MYDGF is “K436 - K161”.

Regarding TPR, P12270, the cross-linked residues entry with MYH9 is “K854 - K1614”.

On to H1-2, P16403, for which the cross-linked residues result with MYO9B was “K140 - K1390”.

For NAP1L1, P55209, the cross-linked residues result with NAP1L4 was “K87 - K105”.

For SMC2, O95347, in the assay with NCAPD2, the cross-linked residues entry is listed as “K1014 - K78”.

For the substance NCBP2, P52298, the cross-linked residues entry with NCBP1 is listed as “K68 - K607”.

As to NDUFA10, O95299, in the assay with NDUFA5, the cross-linked residues result was “K80 - K30”.

As for NDUFS4, O43181, the cross-linked residues entry in the assay with NDUFA6 is reported as “K73 - K116”.

Take NDUFS7, O75251: the cross-linked residues entry was “K55 - K107” with NDUFAF4 and “K136 - K78” with NDUFS2.

For the substance NOP2, P46087, the cross-linked residues entry with NIP7 is given as “K423 - K72”.

For IFI35, P80217, the cross-linked residues result in the assay with NMI was “K47 - K254”.

As to NOP14, P78316, the cross-linked residues result with NOC4L is “K535 - K342”.

With UTP15, Q8TED0, the cross-linked residues result with NOL7 is given as “K416 - K210”.

As for NPM3, O75607, the cross-linked residues result with NPM1 is on record as “K125 - K27”.

For PYCR2, Q96C36, the cross-linked residues result in the assay with NUDT5 was “K47 - K210”.

NUP98, P52948: the cross-linked residues result was “K1749 - K1096” in the assay with NUP160 and “K175 - K252” in the assay with RAE1.

In the case of CSE1L, P55060, the cross-linked residues result with NUP50 is “K726 - K62”.

As to NUP214, P35658, the cross-linked residues entry with NUP62 is given as “K755 - K371”.

As to SEH1L, Q96EE3, in the assay with NUP85, the cross-linked residues result is listed as “K314 - K59”.

NUP62, P37198: in the assay with NUP88, the cross-linked residues entry is on record as “K415 - K642”.

In the case of PPA1, Q15181, the cross-linked residues result in the assay with OSBPL11 is “K238 - K660”.

With PAFAH1B1, P43034, the cross-linked residues entry in the assay with PAFAH1B2 was “K147 - K145”.

For the substance DNAJC19, Q96DA6, the cross-linked residues entry with PAM16 is “K93 - K82”.

Turning to TFIP11, Q9UBB9, the cross-linked residues result with PAXBP1 is on record as “K267 - K682”.

With IMMT, Q16891, the cross-linked residues result in the assay with PDE4DIP was “K343 - K1022”.

With NOL9, Q5SY16, the cross-linked residues entry with PELP1 is “K670 - K216”.

As for PFKM, P08237, in the assay with PFKP, the cross-linked residues result is recorded as “K476 - K736”.

For RING1, Q06587, the cross-linked residues entry with PHC2 is “K297 - K598”.

As to SAP18, O00422, in the assay with PNN, the cross-linked residues entry is recorded as “K74 - K109”.

For the substance NPM1, P06748, the cross-linked residues result with PNO1 is recorded as “K267 - K77”; in the assay with RPL23A, “K141 - K30”.

SNU13, P55769: in the assay with PRPF31, the cross-linked residues entry is listed as “K86 - K315”.

PSME1, Q06323: the cross-linked residues result in the assay with PSME2 is “K190 - K180”.

On to SRSF11, Q05519, for which, in the assay with PUF60, the cross-linked residues result was “K58 - K69”.

ACTR1B, P42025: the cross-linked residues entry with RAD50 is recorded as “K324 - K651”.

Consider MRE11, P49959, for which the cross-linked residues result with RAD50 was “K393 - K1190”.

In the case of XPO1, O14980, in the assay with RAN, the cross-linked residues result was “K426 - K159”.

For RNF40, O75150, the cross-linked residues result in the assay with RNF20 was “K862 - K834”.

Turning to WDR74, Q6RFH5, the cross-linked residues result with RPF1 is recorded as “K151 - K182”.

MAK16, Q9BXY0: the cross-linked residues entry with RPF1 is given as “K164 - K302”.

Take RPLP1, P05386: the cross-linked residues entry with RPLP2 is recorded as “K33 - K25”.

For the substance HDAC1, Q13547, the cross-linked residues result with RREB1 was “K74 - K259”; in the assay with SIN3A it was “K220 - K552”.

GTPBP4, Q9BZE4: the cross-linked residues result with RSL24D1 is “K448 - K88”.

Turning to RTRAF, Q9Y224, the cross-linked residues entry with RTCB is listed as “K185 - K492”.

As to HAUS3, Q68CZ6, the cross-linked residues result in the assay with RUVBL2 is given as “K595 - K177”.

For the substance DRG2, P55039, the cross-linked residues result with RWDD1 is reported as “K311 - K166”.

For SDHB, P21912, the cross-linked residues entry in the assay with SDHA is recorded as “K167 - K167”.

Consider NUP43, Q8NFH3, for which the cross-linked residues entry with SEH1L is given as “K161 - K96”.

SEPTIN2, Q15019: the cross-linked residues entry with SEPTIN11 is reported as “K249 - K190”.

In the case of SEPTIN6, Q14141, in the assay with SEPTIN2, the cross-linked residues result is given as “K191 - K249”.

Turning to RPS12, P25398, in the assay with SERBP1, the cross-linked residues entry is listed as “K116 - K299”.

These data come from paper PMC12350791.
